Laboratory results from PubChem BioAssay AID1964107 (National Center for Advancing Translational Sciences (NCATS), 2024).
Values joined by “and” are separate entries in the source; they are usually repeats but may differ in a detail not shown here. Equal values may be shown once. Out of some 31,000 compounds screened, about 360 (1.2%) were called active. Roughly 8% stayed inconclusive and do not appear here. The full list was thinned out, with actives kept by preference. A number with no mark means an inactive call. The call rests on the fitted dose curve.

biological target: Polyprotein P1234 (Chikungunya virus (strain S27-African prototype)) (UniProt Q8JUX6); assay: Primary qHTS for inhibitors of NSP2Pro chikungunya virus (CHIKV); settings: FRET peptide cleavage, fluorescence 1 h; series mostly up to 24.9 µM; activity change, negative = inhibition: at the top concentration; further: nearly all actives have a fitted effect of over 60% in size
Description: PI: Natalia J. Martinez Ph.D. National Center for Advancing Translational Sciences (NCATS), National Institute of Health (NIH), Rockville, Maryland Chikungunya virus (CHIKV) is a mosquito-borne RNA virus that has emerged as one of the most important global arboviral threats in the last decade. Although the first CHIKV vaccine has recently been FDA approved for use in healthy adults at increased risk, to date, there are no available antiviral drugs for CHIKV infection. CHIKV nsP2 protease plays a crucial role in the processing of the viral polypeptide precursor to release enzymes required for viral replication, thus making it a promising drug target for antiviral discovery. Here, we established a high-throughput pipeline to identify small molecule inhibitors of nsP2 proteolytic activity. The pipeline is composed of a suite of 1,536-well in vitro assays to support quantitative high-throughput (qHTS) screening campaigns. Specifically, we developed a fluorescence resonance energy transfer (FRET)-based assay using a fluorogenic peptide substrate encompassing an endogenous cleavage site and purified recombinant protease domain (nsP2pro). Using this assay, we interrogated ~37,000 small molecules, including those in drug repurposing libraries as well as chemically diverse and medicinal chemistry-friendly compounds. Hits were selected for follow-up validation against full-length nsP2 and an additional peptide. FRET-based 1,536-well assays for papain, hepatitis C virus NS3-4A, and human furin proteases were implemented to characterize compound selectivity. […] Novel compounds were identified to be potential nsP2 inhibitors and molecular docking analyses were performed to explain the binding mode of selected hits. In vitro antiviral activity was evaluated for a subset of compounds using a high-throughput CHIKV infection assay. To our knowledge, the pipeline presented here is unprecedented for CHIKV antiviral discovery research.
PROTOCOL TABLE (as described by Inglese J, Shamu CE and Guy RK. 2007) SEQUENCE No. (e.g., 1, 2, 3, etc.); […] (e.g., Cells, Incubation, Reagent, etc.); VALUE; DESCRIPTION. 1; Control / Compound; 20 nL; Echo 655 acoustic dispenser, Greiner 1536-well solid bottom black plate. 2; Enzyme; 4 uL; BioRAPTR FRD liquid dispenser (Beckman Coulter). 3; Incubation; 15 min; room temperature. 4; Reagent; 4 uL; 2.5 uM Peptide 2 substrate. 5; Incubation; 1 hr; room temperature. 6; Detection; Fluorescence; WiewLux microplate reader (PerkinElmer), 525 nm excitation, 598/25 nm emission. NOTES (numbers refer to sequence numbers above). 1. Briefly, 20 nL DMSO, positive control ZnAc (20nM final concentration), and test compounds were transferred into a 1,536-well solid bottom black plate (789176-F, Greiner One) via Echo 655 acoustic dispenser (Beckman Coulter). For primary screens, compounds were tested at 7 concentrations, 1:3 dilution points ranging from 25 uM to 34 nM. Follow-up confirmatory screens were carried out at 11 concentrations, 1:3 dilution points from 25 uM to 0.42 nM. 2. Four uL nsP2pro enzyme mix (150 nM final concentration) in 10 mM Tris-HCl pH 8.0 with 0.01% Tween 20 assay buffer was dispensed into the plate using a BioRAPTR FRD liquid dispenser (Beckman Coulter). 3. The plate was incubated at room temperature (protected from light) for 15 min 4. Four microliter of peptide 2 substrate (2.5 uM final concentration) in assay buffer was added to the plate. 5. After 1 hour, plates were immediately read on a ViewLux high-throughput CCD imager (Exposure = 10 sec, Gain = High, Speed = Slow, Binning = 2X). The above assay was also incorporated in the NCATS HTS facility41, which allowed for robotic liquid and compound dispensing, microplate handling, and fluorescence reading.. REFERENCE: Inglese J, Shamu CE and Guy RK, Reporting data from high throughput screening of small molecule libraries, Nature Chemical Biology, 2007, 3(8): 438-441. doi.org/10.1038/nchembio0807-438.
On the % scale 0 is the no-effect control and ±100 the full control effect; potency means the concentration at half of the fitted maximal effect.

Polyprotein P1234 (Chikungunya virus (strain S27-African prototype)), sequence (Q8JUX6 whole entry, looked up): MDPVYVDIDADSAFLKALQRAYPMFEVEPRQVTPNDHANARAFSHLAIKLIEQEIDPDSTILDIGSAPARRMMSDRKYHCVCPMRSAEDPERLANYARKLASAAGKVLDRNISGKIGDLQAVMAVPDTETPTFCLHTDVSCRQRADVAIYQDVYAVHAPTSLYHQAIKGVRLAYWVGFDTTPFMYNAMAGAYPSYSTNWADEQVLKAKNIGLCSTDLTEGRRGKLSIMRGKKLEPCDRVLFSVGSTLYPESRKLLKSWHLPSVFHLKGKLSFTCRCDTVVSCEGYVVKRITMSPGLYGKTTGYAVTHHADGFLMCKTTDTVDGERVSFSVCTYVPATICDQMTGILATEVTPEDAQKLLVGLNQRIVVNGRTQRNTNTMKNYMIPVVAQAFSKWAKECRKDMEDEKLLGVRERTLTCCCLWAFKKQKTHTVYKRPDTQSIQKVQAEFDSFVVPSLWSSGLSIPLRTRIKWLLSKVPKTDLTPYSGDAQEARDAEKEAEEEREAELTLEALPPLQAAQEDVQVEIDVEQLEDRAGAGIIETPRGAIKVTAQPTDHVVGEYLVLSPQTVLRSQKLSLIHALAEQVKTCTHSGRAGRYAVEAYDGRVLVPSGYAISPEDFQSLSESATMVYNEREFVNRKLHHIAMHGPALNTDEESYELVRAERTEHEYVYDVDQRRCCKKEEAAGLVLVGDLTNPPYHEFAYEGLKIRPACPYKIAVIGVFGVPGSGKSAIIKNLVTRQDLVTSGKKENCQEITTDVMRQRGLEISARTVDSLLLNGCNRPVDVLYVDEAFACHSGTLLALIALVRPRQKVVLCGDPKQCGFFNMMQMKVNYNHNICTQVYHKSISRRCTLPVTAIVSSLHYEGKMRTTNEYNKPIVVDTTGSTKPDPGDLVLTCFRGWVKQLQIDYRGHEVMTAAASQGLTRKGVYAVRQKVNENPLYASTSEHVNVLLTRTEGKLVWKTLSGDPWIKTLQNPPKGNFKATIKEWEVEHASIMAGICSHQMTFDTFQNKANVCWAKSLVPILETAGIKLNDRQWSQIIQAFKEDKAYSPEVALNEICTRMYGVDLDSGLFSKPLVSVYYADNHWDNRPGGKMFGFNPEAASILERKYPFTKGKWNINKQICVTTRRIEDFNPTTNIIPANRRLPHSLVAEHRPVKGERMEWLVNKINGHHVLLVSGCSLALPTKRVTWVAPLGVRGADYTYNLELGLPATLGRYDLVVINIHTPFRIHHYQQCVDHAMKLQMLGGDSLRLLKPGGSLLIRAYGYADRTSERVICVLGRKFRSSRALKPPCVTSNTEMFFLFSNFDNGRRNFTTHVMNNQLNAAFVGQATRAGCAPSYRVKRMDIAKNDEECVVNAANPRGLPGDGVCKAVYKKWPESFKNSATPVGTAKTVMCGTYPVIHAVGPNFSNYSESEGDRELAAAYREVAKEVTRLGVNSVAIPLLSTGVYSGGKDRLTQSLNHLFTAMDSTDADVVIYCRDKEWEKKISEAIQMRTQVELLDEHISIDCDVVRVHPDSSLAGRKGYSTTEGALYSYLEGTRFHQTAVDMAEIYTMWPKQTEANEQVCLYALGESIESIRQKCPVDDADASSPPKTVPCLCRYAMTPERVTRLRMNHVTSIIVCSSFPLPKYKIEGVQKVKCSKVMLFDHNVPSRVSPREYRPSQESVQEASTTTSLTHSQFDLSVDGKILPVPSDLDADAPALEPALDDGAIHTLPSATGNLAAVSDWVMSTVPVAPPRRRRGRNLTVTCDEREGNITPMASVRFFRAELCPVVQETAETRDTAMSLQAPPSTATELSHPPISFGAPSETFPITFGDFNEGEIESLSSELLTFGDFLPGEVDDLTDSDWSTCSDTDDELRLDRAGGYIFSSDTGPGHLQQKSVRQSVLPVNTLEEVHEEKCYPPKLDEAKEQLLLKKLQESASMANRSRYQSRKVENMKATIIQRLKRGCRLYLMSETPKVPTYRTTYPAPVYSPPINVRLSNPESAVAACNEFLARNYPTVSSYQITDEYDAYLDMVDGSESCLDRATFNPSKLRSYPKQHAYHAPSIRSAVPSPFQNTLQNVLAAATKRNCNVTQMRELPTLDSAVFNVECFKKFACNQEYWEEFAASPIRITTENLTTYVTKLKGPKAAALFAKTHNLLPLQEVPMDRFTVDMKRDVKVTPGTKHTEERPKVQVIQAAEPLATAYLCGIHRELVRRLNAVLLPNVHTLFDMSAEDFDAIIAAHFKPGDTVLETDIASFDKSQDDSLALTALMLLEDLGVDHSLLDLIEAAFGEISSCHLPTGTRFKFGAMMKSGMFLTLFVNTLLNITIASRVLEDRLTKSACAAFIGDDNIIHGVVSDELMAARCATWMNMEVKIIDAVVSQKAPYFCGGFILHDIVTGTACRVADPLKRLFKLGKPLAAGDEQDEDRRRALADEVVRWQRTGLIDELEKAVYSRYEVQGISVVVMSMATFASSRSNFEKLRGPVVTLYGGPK

| SMILES | outcome | activity change, negative = inhibition | Potency |
| --- | --- | --- | --- |
| COc1cc(OC)c(C(CC(=O)N2CC(C)CC(C)C2)c2ccc3c(c2)OCO3)c(OC)c1 (configuration not stated) | – | -1.01% [at 39.2 µM] | – |
| O=C(Nc1cc(-c2ccccc2)nn1-c1ccccc1F)c1ccc([N+](=O)[O-])cc1 | – | 8.97% | – |
| COc1ccc(CCn2cc3c(c2-c2ccc(Br)cc2)c(=O)n(C)c(=O)n3C)cc1OC | – | -19.2% | – |
| COc1ccc(OC)c(NC(=O)CSC2=Nc3ccccc3C3=NC(CC(=O)NCCc4ccccc4)C(=O)N23)c1 (configuration not stated) | – | -8.36% | – |
| O=C(NCc1ccc(Cl)cc1)c1cc(-c2ccc[nH]2)n[nH]1 | – | – | 8.91 µM (active) |
| CCC(=O)N1CCc2cc(S(=O)(=O)NC(Cc3ccccc3)C(=O)NCc3ccc(C)cc3)ccc21 (configuration not stated) | – | -26.4% | – |
| CCc1noc(-c2cn(C3CCN(C(=O)C4(c5ccccc5)CC4)C3)nn2)n1 (configuration not stated) | inactive | – | – |
| Cc1cc(-c2ccc(C)c(S(=O)(=O)N3c4ccccc4CC3C)c2)on1 (configuration not stated) | – | -5.69% | – |
| CCOC(=O)c1cccc(NC(=O)Cn2cnc3nc4c(cc3c2=O)CCCC4)c1 | – | -27.2% | – |
| COc1ccccc1-c1nnc2n1N=C(c1ccc(OC(F)F)c(OCC3CC3)c1)CS2 | inactive | – | – |
| O=C(Cc1ccccc1)Nc1sc2c(c1C(=O)Nc1ccc(Br)cc1)CCC2 | – | 12.8% | – |
| Cc1nc(C)c(-c2ccc3ncnc(NCc4ncc[nH]4)c3c2)s1 | inactive | – | – |
| O=C(Cn1ccn2nc3c(c2c1=O)CCCCC3)NCc1ccccc1Cl | – | -6.55% | – |
| Cc1cccc(Nc2nc(C)nc(N)c2S(=O)(=O)c2ccccc2)c1 | – | 5.91% | – |
| Cc1cn2nc(C(=O)NC3CCCC3)cc2c(N2CCSCC2)n1 | – | – | inactive |
| Cc1ccsc1C(=O)C1CCCN(Cc2ccc(OC(C)C)c(CO)c2)C1 (configuration not stated) | inactive | – | – |
| COc1ccc2oc(=O)c(-c3cn4c(n3)sc3cc(OC)ccc34)cc2c1 | – | -19.8% | – |
| O=C(NCC(c1ccco1)S(=O)(=O)c1cccs1)c1ccc(F)cc1 (configuration not stated) | – | -9.32% | – |
| CC1(C)[C@H](Cc2cc(-c3ccccc3)on2)C[C@@H]1NCC1CC1 | inactive [at 39.2 µM] | – | – |
| N#Cc1ccc(NCCNCC(=O)N2CCCC2C#N)nc1 (configuration not stated) | – | -15.9% | – |
| O=C(N[C@@H]1CCOC[C@H]1OCCO)c1ccc2c(c1)ncn2CCO | – | -3.4% | – |
| COc1ccc(NC(=O)CSc2nnc(-c3nnn(-c4ccc(F)cc4)c3C)o2)cc1 | – | -14.4% | – |
| CC1CCC2(C)C(CC(O)C(O)C23CO3)C1(C)CCC1=CC(O)OC1=O (configuration not stated) | – | -4.36% | – |
| CS(=O)(=O)c1ccc(OC[C@H]2C[C@@H](NC(=O)c3ccccc3)[C@H](O)[C@@H]2O)cc1 | inactive [at 39.2 µM] | – | – |

| SMILES | outcome | activity change, negative = inhibition | Potency |
| --- | --- | --- | --- |
| COc1cc(C(C)=O)ccc1O[C@@H]1O[C@H](CO[C@@H]2OC[C@@H](O)[C@H](O)[C@H]2O)[C@@H](O)[C@H](O)[C@H]1O | – | -10.4% [at 10 µM] | – |
| CCCC12CN3CC(CCC)(CN(C1)C3c1c[nH]c3ccc(OC)cc13)C2=O (configuration not stated) | – | 8.29% | – |
| O=C(CN1CCOC1=O)N1CCn2nc(C(O)Cc3ccccc3)cc2C1 (configuration not stated) | inactive | – | – |
| Cc1ccc(Cl)cc1NC(=O)C1CCCN(c2cnccn2)C1 (configuration not stated) | – | -12.4% | – |
| COc1cccc(CNCCSc2nnnn2C)c1OCc1ccccc1Cl | – | -28.7% | – |
| O=c1cc(-c2cccnc2)oc2c(-c3cccc(CO)c3)nccc12 | – | -7.39% [at 39.2 µM] | – |
| Cc1cnn(CCC(=O)N2CCC3(CCNCC3)CC2)c1 | – | -10.6% | – |
| CC(C)Nc1ncc(C(=O)NC2CCCN(CCc3ccccc3)C2)cn1 (configuration not stated) | – | 4.22% | – |
| CC(=O)c1ccc(NS(=O)(=O)c2ccc(-c3cc(C)no3)s2)cc1 | – | -10.1% | – |
| COc1ccc(-c2nc(S(=O)(=O)c3ccccc3)c(N3CCCCC3)o2)cc1 | – | – | 11.2 µM (active) |
| CCOC(=O)c1ccc(NC(=O)c2c(NCc3cccc(OC)c3)sc3c2CCC3)cc1 | – | -14.3% | – |
| O=C(Nc1ccccc1-c1cn2c(CN3CCNCC3)csc2n1)c1ccc2ccccc2n1 | – | 17.2% | – |
| N#CSc1cc(SC#N)c(N)nc1N | – | – | 664 nM (active) and 351 nM (active) and 1.24 µM (active) |
| COc1ccc(-c2ccccc2C(=O)NCC#N)nn1 | inactive [at 39.2 µM] | – | – |
| Cc1nc(C)c(-c2ccc3ncnc(N(C)Cc4sccc4C)c3c2)s1 | – | 3.77% | – |
| CC1CCN(S(=O)(=O)c2ccc3c(ccn3CCC(=O)NCc3ccc(N(C)C)cc3)c2)CC1 | – | -2.09% | – |
| COc1ccc(OC)c(NC(=O)C2CCCN(S(=O)(=O)c3ccc4c(c3)CCCC(=O)N4)C2)c1 (configuration not stated) | – | -6.34% | – |
| COc1ccc(CCNS(=O)(=O)c2cc(-c3cc(C)no3)ccc2C)cc1OC | – | -12.3% | – |
| COc1ccc(NC(=O)Cn2c(=O)n(CCC(C)C)c(=O)c3cccnc32)cc1Cl | – | -5.33% | – |
| Cn1nnnc1Sc1ncnc2scc(-c3ccccc3[N+](=O)[O-])c12 | – | -0.0419% | – |
| Cc1ccc(CNC(=O)CSC2=Nc3ccccc3C3=NC(C)C(=O)N23)cc1 (configuration not stated) | – | -15% | – |
| O=C(Nc1nc(-c2ccccc2)cs1)c1ccncc1NS(=O)(=O)c1ccc(Cl)cc1 | – | 2.25% | – |
| O=C(CCc1cn(Cc2ccc(F)cc2)c2ccccc12)NC1CCCCC1 | – | -6.32% | – |
